Out of some 59,000 compounds screened, about 6,500 (11%) were called active. Another 15% or so got no clear call; they are omitted. Cut-off read from the data, not from the text of the source: active = max dye-equivalent concentration above about 10 nM; inconclusive = mostly about 1.1 nM to 9.6 nM; inactive = weaker than that. The full list was thinned out, with actives kept by preference.

Drawing on PubChem BioAssay AID590 (National Center for Advancing Translational Sciences (NCATS), 2007), this text covers max dye-equivalent concentration for 71 compounds.

This assay can be described thus: qHTS Assay for Spectroscopic Profiling in A350 Spectral Region. The following applies: Compound autofluorescence, 340/450 nm, Alexa 350 dye-equivalents; active compounds read high.
For the compound `O=S(=O)(c1cccs1)N1CCc2ccccc2C1`, the max dye-equivalent concentration entry was “inactive”.
Next, `Cc1cnc(NC(=O)CSc2nnc(-c3ccccc3)n2Cc2ccccc2)s1`: “inactive”; `C=C(Br)Cn1c(CCCC)nc2ccccc21`: “inactive”; `COc1ccc(COC(=O)c2n[nH]c3ccccc23)cc1F`: “inactive”.
Next, `CS(=O)(=O)N(CC(=O)NCc1ccco1)c1ccc2c(c1)OCO2`: 29 nM (active); `C[C@H](NC(=O)NCCc1ccccc1)C(=O)O`: “inactive”.
Next, `COCCn1c(=O)[nH]c2cc(C(=O)NCc3cccnc3)ccc2c1=O`: 38 nM (active); `O=C(Cn1ccc(=O)[nH]c1=O)Nc1ccc(C(=O)O)c(O)c1`: “inactive”.
For the compound `COCCOC(=O)C1=C(C)Nc2nc(C)nn2C1c1ccccc1` (stereo unspecified), the max dye-equivalent concentration result was “inactive”.
Next, `O=C1CC(c2cccc(Br)c2)C2=C(CCCC2=O)N1` (stereo unspecified): 44 nM (active); `CCCC1C(c2ccccc2)C(C#N)(C#N)C2(C#N)CC1(N)NC2=O` (stereo unspecified): “inactive”.
Under `CCC(c1nnnn1C1CCCC1)N(Cc1cccs1)Cc1cc2cccc(C)c2[nH]c1=O` (stereo unspecified) stands “inactive”; under `CCC(Oc1ccccc1)C(=O)NCc1cccnc1` (stereo unspecified), “inactive”; under `CC(C)C(NC(=O)OCc1ccccc1)C(=O)OCC(=O)N1C(C)CCCC1C` (stereo unspecified), 48 nM (active).
With `C[N+](C)(CCCCCC[N+](C)(C)CCCN1C(=O)c2cccc3cccc(c23)C1=O)CCCN1C(=O)c2cccc3cccc(c23)C1=O`, the max dye-equivalent concentration is 260 nM (active).
Next, `O=C(NCc1ccco1)c1nc2ncccn2n1`: “inactive”; `CCCCOc1ccc(Cl)cc1CSc1nncn1N`: “inactive”.
As for `CN(CCC#N)c1ncnc2scc(-c3ccccc3)c12`, the max dye-equivalent concentration result is “inactive”.
Next, `CC1(C)CC(=O)NC=C(c2ccccc2)C1`: “inactive”; `CCNc1ncc2nc(CCc3ccccc3)c(=O)n(-c3ccc(OC)cc3)c2n1`: 15 nM (active); `CCOc1cc2[nH]c(=S)n(CCCN3CCCC3=O)c(=O)c2cc1OCC`: “inactive”.
Regarding `C=CCn1c(C)cc(C(=O)CN2C(=O)c3ccccc3C2=O)c1C`, the max dye-equivalent concentration entry was “inactive”.
Take `c1ccc(CCn2nnnc2CN2CCN(C3CCCC3)CC2)cc1`: the max dye-equivalent concentration result is “inactive”.
Under `COC(=O)c1nc(NC(=O)c2ccc(Cl)cc2)n[nH]1` stands “inactive”; under `COc1ccc(Br)c2c1C[C@H](C(=O)O)CC2`, “inactive”.
Under `CCOc1cc(C)c(Cl)cc1S(=O)(=O)n1nnc2ccccc21` stands “inactive”; under `O=C(O)[C@@H](O)Cc1ccccn1`, “inactive”.
Take `Cn1c(C(=O)NCCN2CCc3ccccc3C2)cc2c(=O)[nH]c3ccccc3c21`: the max dye-equivalent concentration entry is “inactive”.
With `COC(=O)c1[nH]c2ccccc2c1NS(=O)(=O)c1ccc(OC)cc1OC`, the max dye-equivalent concentration result was “inactive”.
For `CNC(=O)c1cc2c(ccc3ccccc32)oc1=N`, the max dye-equivalent concentration is 11000 nM (active).
Under `O=C1CCC(C(=O)Nc2ccc(OC(F)F)cc2)N1` (stereo unspecified) stands 22 nM (active); under `N#C/C(=C1\CCCN1)c1nc(-c2ccccc2)cs1`, “inactive”.
Regarding `O=C(c1ccccc1)c1cccn1CC(=O)N1CCN(c2ccc(F)cc2)CC1`, the max dye-equivalent concentration entry was “inactive”.
Under `COC(=O)N1CN(C(=O)OC)CN(C(=O)OC)C1` stands “inactive”.
Take `CC(=O)c1c(N2CCOCC2)nc(=S)n(-c2cc(C)ccc2C)c1C`: the max dye-equivalent concentration result was “inactive”.
Under `CC1CN(C2CCN(C(=O)COc3ccccc3)CC2)CC(C)O1` (stereo unspecified) stands “inactive”.
For `Nc1cc(=O)nc(SCc2ccccc2)n1Cc1ccco1`, the max dye-equivalent concentration entry was “inactive”.
For the compound `CC(=O)Nc1ccc(S(=O)(=O)Nc2nc3n(n2)C(c2ccccc2)CC(=O)N3)cc1` (stereo unspecified), the max dye-equivalent concentration entry was “inactive”.
`C=CCn1c(COc2cccc3cccnc23)nnc1SCC(=O)OC`: the max dye-equivalent concentration result is “inactive”.
Take `O=C(Cn1c(=O)n(Cc2ccco2)c(=O)c2ccccc21)NCC1CCCO1` (stereo unspecified): the max dye-equivalent concentration entry is “inactive”.
Under `O=c1cc(CSc2ccc(Cl)cc2)nc(N2CCOCC2)[nH]1` stands “inactive”; under `CCC(C)(C)n1nnnc1C(c1cccs1)N1CCN(Cc2ccccc2)CC1` (stereo unspecified), “inactive”.
For the compound `COC(=O)c1cc(S(=O)(=O)NC2CCN(Cc3ccccc3)CC2)cn1C`, the max dye-equivalent concentration entry was “inactive”.
With `COCCn1c(=O)c(CCc2ccccc2)nc2cncnc21`, the max dye-equivalent concentration was 88 nM (active).
Next, `CC(Sc1nncn1C)C(=O)Nc1ccccc1-c1ccccc1` (stereo unspecified): “inactive”.
Turning to `CC(=O)c1cc(C#N)c(SCC(=O)C(C)(C)C)nc1C`, the max dye-equivalent concentration result is “inactive”.
Under `CCOC(=O)c1sc(=S)n(-c2cccc(OC)c2)c1N` stands “inactive”; under `Cn1cccc1C(=O)N1CCC2(CC1)CN(c1cccc(-c3ccccc3)c1)C2`, “inactive”.
As to `COCCCn1c2nc3ccccc3nc2c2c(=O)n(Cc3ccc(Cl)cc3)c(C)nc21`, the max dye-equivalent concentration was 380 nM (active).
In the case of `CCCn1c(SCC(=O)c2ccc3c(c2)OCCO3)nnc1C(C)C`, the max dye-equivalent concentration entry is “inactive”.
Under `COc1ccc(NC(=O)c2c(C)oc3c2CCCC3)cc1` stands “inactive”; under `Cc1cc(N2CCCC2)n2nc(C)c(-c3ccccc3)c2n1`, 220 nM (active); under `CC1CCCCN1S(=O)(=O)c1ccc(C(=O)Nc2nnc(-c3cccs3)o2)cc1` (stereo unspecified), “inactive”.
Next, `COCCNC(=O)c1snc2ccc(Cl)cc12`: 46 nM (active); `COc1ccccc1-c1nc(NCCNC(C)=O)c2ccccc2n1`: “inactive”.
Regarding `CCCCNC(=O)CSc1nnc(-c2ccco2)n1C`, the max dye-equivalent concentration result is “inactive”.
Under `O=C(c1ccccc1)N1CCN(C(=O)N2CCCCC2)CC1` stands “inactive”.
Under `Cc1nc2nc(SCC(=O)NCc3ccco3)nn2c(C)c1Cc1ccccc1` stands “inactive”.
Turning to `CCC(=O)N(Cc1cc2cc(OC)ccc2[nH]c1=O)c1ccccc1C`, the max dye-equivalent concentration is 170 nM (active).
In the case of `CC(C)(C)n1nnnc1C(c1ccc2ncccc2c1)N1CCSCC1` (stereo unspecified), the max dye-equivalent concentration result was “inactive”.
As to `C[C@H](NC(=O)OC(C)(C)C)c1nnc(SCC(N)=O)o1`, the max dye-equivalent concentration result is “inactive”.
Next, `O=C(c1cnccn1)N1CCC2(CCN(Cc3cc(C(F)(F)F)cc(C(F)(F)F)c3)CC2)CC1`: “inactive”; `O=C(NC12CC3CC(CC(C3)C1)C2)N1CCCC(CO)C1` (stereo unspecified): “inactive”; `Nc1ccc(-c2nnc(-c3ccc(-c4ccccc4)cc3)o2)cc1`: 300 nM (active).
Under `Cc1cccc2cc(CN(Cc3cccs3)C(c3nnnn3C3CCCC3)C(C)C)c(=O)[nH]c12` (stereo unspecified) stands “inactive”.
Under `COc1cccc(Cn2c(=O)c(-c3ccccc3)nc3cnc(OC)nc32)c1` stands “inactive”; under `CC(C)C[C@H](NC(=O)[C@@H]1O[C@H]1C(=O)O)C(=O)NCCCCN=C(N)N`, “inactive”.
Turning to `CCCCCN(C(=O)NC(=O)Nc1ccccc1C)S(C)(=O)=O`, the max dye-equivalent concentration entry is “inactive”.
Under `CCOc1ccc(CNC(=O)C2CC(=O)N(C3CCCC3)C2)cc1OC` (stereo unspecified) stands “inactive”; under `CCC[C@H]1C(=O)N2C(N(C)C)=Nc3ccc(C)cc3N2C1=O`, “inactive”; under `Cc1cccc(C)c1NC(=O)N1CC=C(n2c(=O)[nH]c3ccccc32)CC1`, “inactive”.
